# Experimental data: PubChem BioAssay AID485364 (National Center for Advancing Translational Sciences (NCATS), 2010)
# Out of some 360,000 compounds screened, about 11,000 (3.1%) were called active. Roughly 4% stayed inconclusive and do not appear here. Calls come from the whole dose curve; as a rule, active = well fitted inhibition curve with a large enough effect; inconclusive = small, poorly fitted or top-dose-only effect; inactive = no such curve, though single readings can be large or run the other way. This excerpt belongs to a sample that is enriched for actives.
# Molecular target: Schistosoma mansoni thioredoxin glutathione reductase (TGR) (UniProt Q962Y6)
# Assay: qHTS Assay for the Inhibitors of Schistosoma Mansoni Peroxiredoxins; note: nearly all actives have a fitted effect of over 60% in size
# Details: purified TGR, DTNB reduction, TNB absorbance 405 nm; series mostly up to 114 µM; activity change, negative = inhibition: at the top concentration
# How it was run: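 TGR 20 nM + NADPH 100 uM (dispensed conc.), cpd preinc 15 min RT; start with NADPH (500 uM addition) then DTNB (15 mM addition). Kinetic TNB absorbance, 405 nm filter. Four-parameter Hill fit across titration.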
# % is set by controls: 0 for no effect and ±100 for the full control effect; potency is the fitted concentration of half-maximal effect.
SMILES,"activity change, negative = inhibition",Potency
O=C(NCC12CC3CC(CC(C3)C1)C2)c1cc2nc(-c3ccccc3)cc(C(F)(F)F)n2n1,2.05% (inactive),–
COc1ccc(N2CCN(C(c3cc4ccc(C)cc4[nH]c3=O)c3nnnn3C3CCCC3)CC2)cc1 (stereo not drawn),-25.8% (inactive),–
CC(C)CN1CCN(Cc2ccccc2C(F)(F)F)CC1CCO (stereo not drawn),-8.02% (inactive),–
O=[N+]([O-])c1cc(S(=O)(=O)N2CCCC2)ccc1NN=C1CCCC1,-14.2% (inactive),–
CCN(CC)CCN1C(=O)C(=O)/C(=C(/O)c2ccc(OC)c(OC)c2)C1c1ccccn1 (stereo not drawn),11.8% (inactive),–
Cc1ccccc1C(=O)Nc1cc(C)c(O)c(-c2nc3ccccc3o2)c1,-2.01% (inactive),–
O=S(=O)(c1ccc(Cl)cc1)c1nc(-c2ccco2)oc1N1CCCCC1,–,14.1 µM (active)
COc1cccc(CNC(=O)C(NS(=O)(=O)c2ccc3nc(C)sc3c2)C(C)C)c1 (stereo not drawn),6.17% (inactive),–
Cc1cc(C)cc(NC(=S)NCCCN2CCOCC2)c1,-16.2% (inactive),–
Cc1cc(NC(=O)CCS(=O)(=O)c2ccc(F)cc2)no1,–,17.8 µM (active)
COc1cccc(CNC(=O)c2ccc3c(c2)N(Cc2ccc(C(F)(F)F)cc2)C(=O)c2ccccc2S3)c1OC,0.85% (inactive),–
CCc1cccc(C)c1NS(=O)(=O)c1ccc(-c2cc(C)no2)s1,-0.715% (inactive),–
CCN1CCN(c2ncc3c(n2)CC(c2ccccc2O)CC3=O)CC1 (stereo not drawn),3.56% (inactive),–
Cc1cccc(NC(=O)c2nnn(CC(=O)Nc3ccc(C(C)C)cc3)c2N)c1C,0.461% (inactive),–
COc1ccc(COCCN2CCN(S(=O)(=O)c3ccccc3)CCC2=O)cc1,-10.8% (inactive),–
COc1cc(C(c2c(NC(=O)c3ccco3)sc(C)c2C)N2CCOCC2)cc(OC)c1OC (stereo not drawn),-35.7% (inactive),–
COC(=O)C1=C(C)N(C(C)c2ccccc2)C(=O)/C1=C\c1ccco1 (stereo not drawn),–,31.6 µM (active)
CCOC(=O)c1c(NC(=O)/C=C/c2ccc(OC)cc2)sc2c1CCC(C)C2 (stereo not drawn),2.9% (inactive),–
CCCSc1ncc(Cl)c(C(=O)Nc2sc3c(c2C(=O)NCCOC)CCCC3)n1,-1.84% (inactive),–
O=C(C1CC(=O)N(c2ccc(F)cc2)C1)N1CCN(c2ccccc2)CC1 (stereo not drawn),-41.2% (inactive),–
CN(CC(=O)Nc1cccc(C(F)(F)F)c1)S(=O)(=O)c1cccs1,-0.406% (inactive),–
CCN(CC(=O)NCc1ccco1)S(=O)(=O)c1ccc(F)cc1,-8.46% (inactive),–
O=C(CCCCCn1c(=O)[nH]c2ccccc2c1=O)NCCc1c[nH]c2ccccc12,1.93% (inactive),–
CCOC(=O)N1CCN(CC(=O)c2c(C)[nH]c3ccccc23)CC1,–,35.5 µM (active)
CCOc1ccc(N2C(=O)CN(c3cccc4ccccc34)C2=S)cc1,-0.257% (inactive),–

SMILES,"activity change, negative = inhibition",Potency
O=C(Cn1ncc2c3ccccc3n(Cc3ccccc3)c2c1=O)NC1CCCCCC1,-5.12% (inactive),–
CC1CCC2(CC1)N=C(c1ccccc1)C(=O)N2CC(=O)Nc1ccc(F)c(Cl)c1 (stereo not drawn),1.55% (inactive),–
CSc1nc(=O)c2c(n1C)NC(=O)CC2c1ccccc1OC(C)C (stereo not drawn),3.1% (inactive),–
O=C1CSC(=S)N1c1ccc(O)cc1,-0.744% (inactive),–
O=C(c1ccco1)N1CCN(C(=O)c2ccc(COc3ccc(F)cc3)o2)CC1,–,44.7 µM (active)
O=[N+]([O-])c1c(NCCO)cc(Sc2nc3ccccc3s2)c2nonc12,–,0.1 µM (active)
O=C(NCc1ccccc1Cl)c1cccn1-c1nnc(N2CCCCC2)s1,2.19% (inactive),–
CC(=O)Nc1ccc(S(=O)(=O)N2CCSCC2)cc1,5.01% (inactive),–
Cc1ccc(-n2nnnc2CNC(=O)c2ccccc2C)cc1C,13% (inactive),–
CCCCN(CC(=O)Nc1cccc(S(=O)(=O)N2CCCC2)c1)Cc1nc2ccccc2c(=O)[nH]1,–,22.4 µM (active)
Cc1cc(S(=O)(=O)Nc2ccc(C(=O)NCC(c3ccco3)N3CCCC3)cc2)ccc1F (stereo not drawn),-8.98% (inactive),–
Cc1cccc(-n2c(O)c(/C=N/N3CCOCC3)c(=O)[nH]c2=S)c1,-0.279% (inactive),–
COc1ccc(CNc2nc(-c3ccc(Cl)cc3)nn2S(=O)(=O)c2ccc(C)cc2)cc1,-0.796% (inactive),–
Cc1ccc(CCNC(=O)c2ccc3c(c2)nc2n3CCC(C)C2)cc1 (stereo not drawn),-6.81% (inactive),–
CC(C)(C)c1cc(CN2CCN(CCC#N)CC2)cc(C(C)(C)C)c1O,–,2.24 µM (active)
COc1ccc(/C=C/c2noc(-c3ccccc3O)n2)cc1OC,8.66% (inactive),–
COc1cc(C)cc(CN2CCC(Cc3ccccc3)CC2)c1O,-35% (inactive),–
COc1cccc2c1cc1c(=O)n(CC(=O)N3CCN(c4ccccc4)CC3)nc(C)n12,-4.71% (inactive),–
C#CCOCCOCCOCCNc1nc(N2CCN(C(=O)C(Cc3ccc(O)cc3)n3cc(C(N)CC(C)C)nn3)CC2)nc(N2CCN(C(=O)C(Cc3ccc(O)cc3)n3cc(C(N)C(C)CC)nn3)CC2)n1 (stereo not drawn),-6.96% (inactive),–
CCOC(=O)NNC(=O)c1ccc(Cl)cc1,9.66% (inactive),–
Cc1cc(C)c(S(=O)(=O)n2cc(C(C)C(N)C(=O)O)c3ccccc32)c(C)c1 (stereo not drawn),–,10 µM (active)
O=C(c1cccc([N+](=O)[O-])c1)N1CCN(C(=O)c2ccco2)CC1,-8% (inactive),–
Cc1ccc(C)c(N2CCN(S(=O)(=O)c3ccc4c(c3)C(C(C)C)C(=O)N4)CC2)c1 (stereo not drawn),7.18% (inactive),–
CC(C)OCCCNC(=O)CNC(=O)c1cccs1,1% (inactive),–
COc1cccc(NC(C)=[N+](C)CCNS(=O)(=O)c2ccc(Cl)cc2)c1,–,31.6 µM (active)

SMILES,"activity change, negative = inhibition",Potency
Cc1ccc(-c2cc(C(=O)Oc3ccccc3Cl)no2)cc1C,-2.53% (inactive),–
CCOC(=O)c1[nH]c(C)c(CCC(=O)N2CCN(c3ccccc3)CC2)c1C,7.18% (inactive),–
CN(C)C(CNC(=O)c1ccc(S(=O)(=O)NCc2ccco2)cc1)c1ccccc1 (stereo not drawn),-27% (inactive),–
COc1ccc(CN(Cc2ccc(OC)cc2)C(=O)c2cccs2)cc1,15.4% (inactive),–
Cc1ccc(C)c(N2CCN(C(c3ccccc3)c3nnc(-c4ccccc4)o3)CC2)c1 (stereo not drawn),3.88% (inactive),–
CCN1CCN(c2cc(C)c3cc(NC(=O)c4cc(Cl)ccc4OC)ccc3n2)CC1,2.25% (inactive),–
O=C(NC1CC(=O)N(c2ccc(Cl)cc2)C1)C1CCCC1 (stereo not drawn),6.52% (inactive),–
COc1cccc(CN2CCc3nc(SCC(=O)Nc4ccccc4)[nH]c(=O)c3C2)c1,-2.13% (inactive),–
Cc1cccc(C)c1NC(=O)CCCSc1nnc(-c2ccco2)n1-c1ccccc1,–,89.1 µM (active)
Cc1cc(C(=O)CCl)c(C)n1CC1COc2ccccc2O1 (stereo not drawn),–,10 µM (active)
O=C(CS(=O)(=O)c1ccccc1)Nc1ccc(S(=O)(=O)Nc2ccccn2)cc1,-21.9% (inactive),–
CCOC(=O)CC1=CC(=O)Nc2ccccc2N1,0% (inactive),–
CCCCN(C)CCCNC(=O)CN1N=C(c2ccc(OC)cc2)CCC1=O,2.84% (inactive),–
O=C(COc1ccc(Cl)cc1)Nc1ccccc1OCc1cc(=O)n2ccccc2n1,2.3% (inactive),–
COc1ccc(C2CC(c3cccs3)=NN2C(=O)CSc2nncs2)cc1OC (stereo not drawn),-11.3% (inactive),–
COC(=O)COc1cc(C)cc2oc(=O)c3c(c12)CCCC3,-5.38% (inactive),–
O=C(CCCOc1ccccc1)NCc1ccco1,8.7% (inactive),–
COC(=O)c1c(NC(=O)CCCOc2ccccc2)sc2c1CCC(C)C2 (stereo not drawn),-12.3% (inactive),–
NS(=O)(=O)c1ccc2nc(NC(=O)COc3ccccc3)sc2c1,0.388% (inactive),–
Cc1ccsc1CN(C(=O)c1oc2ccc(Br)cc2c1C)C1CCS(=O)(=O)C1 (stereo not drawn),17.6% (inactive),–
CCCCC(CC)CNC(=O)C(=O)C1C(=O)Nc2ccccc21 (stereo not drawn),1.5% (inactive),–
CC(=O)Nc1ccc(S(=O)(=O)N2CCN(c3ccccc3)CC2)cc1,14.6% (inactive),–
Cc1cc(=O)n(CC(=O)Nc2cccc([N+](=O)[O-])c2)c(-n2nc(C)cc2C)n1,-4.27% (inactive),–
CCCOc1ccc(C(=O)Nc2ccc3oc(-c4cccc(Cl)c4Cl)nc3c2)cc1,-6.36% (inactive),–
CCOCCCNC(=S)Nc1ccc2nc(N3CCN(CC)CC3)cc(C)c2c1,–,50.1 µM (active)

SMILES,"activity change, negative = inhibition",Potency
Cc1nn(C)c(C)c1CN(C(=O)CCc1nnc(Cc2c[nH]c3ccccc23)o1)C(C)C,–,35.5 µM (active)
COc1cc([N+](=O)[O-])ccc1NC(=O)COC(=O)CCOc1ccc(C)cc1,–,35.5 µM (active)
Cc1ccccc1NC(=O)Cn1c(=O)n(CCc2ccccc2)c(=O)c2ccccc21,8.99% (inactive),–
CCCCOC(=O)CSc1ncnc2sc3c(c12)CCC(C)C3 (stereo not drawn),0.934% (inactive),–
COc1cc(OC)cc(C(=O)NCCc2csc3nc(-c4ccccc4F)nn23)c1,2.26% (inactive),–
COc1ccc2c(c1)C=C(C(=O)NCc1cc(Br)ccc1OC)CO2,-6.94% (inactive),–
Cc1ccc(CN2COc3cc(C)c4c(oc(=O)c5ccccc54)c3C2)cc1,-6.11% (inactive),–
CCOC(=O)c1ccc(CSc2nnc3cc(C)c4ccccc4n23)cc1,2.03% (inactive),–
COc1ccc(-c2cc(C(F)(F)F)n3nc(-c4ccccc4)cc3n2)cc1OC,1.04% (inactive),–
Fc1ccc(-c2nc(Nc3cccc(Cl)c3)nc3c2COc2ccccc2-3)cc1,-5.35% (inactive),–
CCN(CC(=O)Nc1c(F)cccc1F)C(=O)c1ccc(Sc2nncn2C)c([N+](=O)[O-])c1,0.198% (inactive),–
COC(=O)C1=C(c2ccccc2)c2ccccc2S(=O)(=O)N1CC(=O)Nc1ccccc1C(F)(F)F,-1.13% (inactive),–
CCOC(=O)c1c(-c2ccccc2)oc2cc(Br)c(O)c(C=O)c12,–,15.8 µM (active)
COc1cc(C(=O)NCCc2csc3nc(-c4ccccc4C)nn23)cc(OC)c1OC,-4.46% (inactive),–
CCOC(=O)c1ccc(N2C(=O)c3n[nH]c(C)c3C2c2ccc(O)c(OC)c2)cc1 (stereo not drawn),–,11.2 µM (active)
CC(=O)N1c2ccc(S(=O)(=O)N3CCCCCC3)cc2CC1C(=O)NCc1ccccc1C (stereo not drawn),1.56% (inactive),–
Cc1cccc(C2CC(=O)Oc3c2c(=O)n(C)c2ccccc32)c1 (stereo not drawn),0.0135% (inactive),–
CC1CCC(NS(=O)(=O)c2ccc3c(c2)n(C)c(=O)c(=O)n3C)CC1 (stereo not drawn),6.06% (inactive),–
O=C(/C=C/c1ccco1)NC(=S)Nc1ccccc1Br,–,35.5 µM (active)
CC(NC(=O)c1cc2c(=O)n3ccccc3nc2n(C(C)C)c1=N)c1ccccc1 (stereo not drawn),-1.78% (inactive),–
COc1ccc(CCNC(=O)C(=O)NCc2ccccc2C)cc1OC,-2.9% (inactive),–
O=C1C2C3C=CC(C4CC34)C2C(=O)N1/N=C/c1ccc(-c2ccccc2[N+](=O)[O-])o1 (stereo not drawn),-5.26% (inactive),–
Oc1c(CN2CCCC2)cc(COCc2ccccc2)c2cccnc12,–,22.4 µM (active)
